Assay outcomes from PubChem.
Lassa entry inh – qHTS for Inhibitors of binding or entry into cells for Lassa Virus; Potency, µM (series often up to 37.9 µM), without a hit: at the highest dose activity change, negative = inhibition, actives largely listed as inhibitors; Lassa virus pseudotype entry inhibition, cell reporter; 1.2% of 300,000 active; calls by dose curve; tested in HEK293 cells; note: potency is the fitted concentration of half-maximal effect; nearly all actives have a fitted effect of over 50% in size
Vaccinia mCherry – qHTS for Stage-Specific Inhibitors of Vaccinia Orthopoxvirus: mCherry Reporter Primary qHTS. 0.63% of 310,000 active. Potency, µM (highest dose often 36.5 µM), for inactives: at the highest dose activity change, negative = inhibition, hits mostly inhibitors. Vaccinia virus mCherry reporter infection, fluorescence; calls by dose curve; tested in A549 cells; note: potency is the fitted concentration of half-maximal effect; nearly all actives have a fitted effect of over 35% in size
HCMV inh – qHTS Assay for inhibitors of the human cytomegalovirus (HCMV); HFF cells, HCMV-luciferase reporter, 72 h; stronger effect = lower value; activity change, negative = inhibition, % at 57.5 µM; 4.5% of 410,000 active; AID 1259415, 2018; in the data active = activity change below about -60%; inconclusive = no clear call, values can overlap the other calls; inactive = above about -39%
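Steps: HFFs plated, 16 h 37C; compounds added; HCMV-luciferase added to MOI 1 PFU/cell; 72 h 37C; OneGlo reagent, 5 min room temperature; luminescence read, normalized to controls.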
VACV Venus inh – qHTS for Stage-Specific Inhibitors of Vaccinia Orthopoxvirus: Venus Reporter Primary qHTS. Vaccinia virus Venus reporter expression, fluorescence. Potency, µM (top dose mostly 36.5 µM), for inactives: top-dose activity change, negative = inhibition, actives largely listed as inhibitors. 0.46% of 330,000 active. AID 720580, 2013; calls by dose curve; tested in A549 cells; note: potency is the fitted concentration of half-maximal effect; nearly all actives have a fitted effect of over 30% in size
MARV entry inh – qHTS for inhibitors of binding or entry into cells for Marburg Virus | Marburg virus pseudotyped entry inhibition, cell reporter | Potency, µM (series often up to 37.8 µM), for the others: top-dose activity change, negative = inhibition, usual class: inhibitors | 1.8% of 300,000 active; calls by dose curve; tested in HEK293 cells; note: potency is the fitted concentration of half-maximal effect
FMDV inh – High Throughput Screening for Foot and Mouth Disease Virus Antivirals; Potency, µM (titrated, usually from 57.9 µM), for inactives: at the highest dose activity change, negative = inhibition, usual class: inhibitors; 1.2% of 410,000 active; FMDV antiviral cell-based qHTS; calls by dose curve; tested in HEK293T cells; note: read-out not given here; potency is the fitted concentration of half-maximal effect; nearly all actives have a fitted effect of over 45% in size
* = called active by the depositor; i = inactive; ? = inconclusive; . = no result shown; ! = repeats disagree; [ ] = another dose, or the depositor's remark. Rows were chosen to be rich in hits. Some 6.5% of all compounds tested hit in one or more screens of this group. % is set by controls: 0 for no effect and ±100 for the full control effect.

SMILES	Lassa entry inh	Vaccinia mCherry	HCMV inh	VACV Venus inh	MARV entry inh	FMDV inh
CCOc1ccc(NC(=O)CS(=O)(=O)Cc2nc(-c3ccc(C)cc3)oc2C)cc1	-2%[46.1 µM]	-26%	-22	-22%	-4%[46.1 µM]	-7%
CC[n+]1c(/C=C2\Sc3ccccc3N2C)ccc2cccc(C)c21	?	14µM*	-101*	i	?	4.5µM*
OCC1(Cc2ccccc2)CCN(Cc2cnc(-c3ccc(Cl)cc3)nc2)CC1	?	-22%	-67*	-11%	?	-8%
c1ccc2sc(N3CCCN(Cc4nc(-c5cnccn5)no4)CC3)nc2c1	9%[46.1 µM]	-21%	-79*	-17%	?	-19%
Cc1ccc2nc(SCC(=O)c3ccccc3)nc(=O)n2c1	10µM*	-16%	39	-16%	?	-2%
CCC(=O)N1CCc2cc(Br)cc(S(=O)(=O)NCC3CCCO3)c21 (configuration not stated)	14%	.	-12	.	?	80%
COc1cccc(C(c2sc3nc(-c4ccco4)nn3c2O)N2CCC3(CC2)OCCO3)c1 (configuration not stated)	2%[46.1 µM]	-6%	3	-7%	.	2%
CCN(CC(=O)Nc1cc(OC)ccc1OC)Cc1nc2ccccc2c(=O)[nH]1	6%	-14%	49	0%	-16%	-10%
Cc1ncc2c(c1CNS(=O)(=O)N(C)C)CCN(C(=O)/C=C/c1cccc(F)c1)C2	.	-4%	.	6%	.	0%
Clc1nc(NCC2CCCO2)c2[nH]cnc2n1 (configuration not stated)	.	-24%	.	-14%	.	.
O=C(NCc1ccccc1Cl)c1ccc2c(c1)N(Cc1ccccc1)C(=O)CS2	-27%[46.1 µM]	-22%	-65*	-20%	.	23%
O=C(NCC(c1ccco1)S(=O)(=O)c1cccs1)c1ccc(Cl)cc1 (configuration not stated)	-4%[46.1 µM]	-12%	-14	-8%	.	-15%
COc1ccc(CC(=O)N2CC3ON=C(c4c(F)cccc4Cl)C3C2)cc1 (configuration not stated)	.	.	52	.	.	.
N=c1c(C(=O)NCC2CCCO2)cc2c(=O)n3ccccc3nc2n1Cc1ccc(Cl)cc1 (configuration not stated)	.	.	-83*	.	.	-15%
CCn1c(=N)n(CCOc2ccc(Br)cc2)c2ccccc21	-31%[46.1 µM]	i[7.34 µM]	-101*	-15%[7.34 µM]	.	?
COc1cc(SC)ccc1C(=O)Nc1ccc(Br)cn1	.	.	-83*	.	.	-93%
Cn1cnc([N+](=O)[O-])c1Sc1nc(N)nc2c1ncn2Cc1ccccc1	-28%	13µM*	-19	?	?	0%
Cc1cc(C(=O)COC(=O)c2cccc(NS(C)(=O)=O)c2)c(C)n1CC1CCCO1 (configuration not stated)	10µM*	-12%	-27	-4%	5.6µM*	11µM*
CCc1ccc(CNc2ccc(N3CCN(C(C)=O)CC3)cc2)cc1	?	?	-80*	?	-24%	-24%
CC(=NNC(=S)Nc1ccccc1Cl)c1ccccn1	0.25µM*	?	-99*	?	?	7%
Cc1ccn2c(=O)nc(SCC(=O)c3ccccc3)nc2c1	?	-22%	-28	-9%	10%	15%
COc1ccc(CCNC(=O)Cc2ccccc2)cc1OC	-1%[46.1 µM]	i	?	-15%	0%[46.1 µM]	6%
CCCCN(CCCC)S(=O)(=O)c1ccc(NC(=O)c2cccs2)cc1	?	.	?	.	18µM*	0%
CCCCCOc1ccccc1CN1C(=O)C(=O)c2cc(C)ccc21	-19%[46.1 µM]	i	-93*	-11%	-26%[46.1 µM]	0%
O=C(c1cccc(S(=O)(=O)N2CCN(c3ccccc3)CC2)c1)N1CCCC(C(F)(F)F)C1 (configuration not stated)	?	-28%	-91*	-19%	?	?
SMILES	Lassa entry inh	Vaccinia mCherry	HCMV inh	VACV Venus inh	MARV entry inh	FMDV inh
COc1cccc(NC(=O)c2ccc3nc(Cc4ccccc4)oc3c2)c1	-16%[46.1 µM]	-13%	-94*	-18%	.	-13%
Cc1cc(/C=C(\C#N)C(=O)N2CCOCC2)c(C)n1C1CCCC1	.	.	-84*	.	4%	-3%
COc1cc(N2C(=O)C=CC2=O)c(OC)cc1Cl	?	-1%	-98*	-22%	?	35µM*
O=S1(=O)CCO[C@H]2CCCC[C@@H]2N1Cc1ccccc1	.	i	.	-7%	.	.
CC(CCC(=O)OC[C@H]1O[C@H](C#Cc2ccccc2)C=C[C@H]1Oc1ccc(C)cc1)=NO[C@H](C)c1cn([C@H](CO)Cc2ccccc2)nn1	-6%[14.3 µM]	.	.	.	?	.
Cc1ccc(N=Nc2c(N)[nH]n3c(=O)cc(-c4ccccc4)nc23)cc1	1%	6%	-81*	0%	?	-10%
Nc1nc(Sc2ccc([N+](=O)[O-])c3nonc23)c2[nH]cnc2n1	?	?	-85*	141%	?	?
C[C@]12CCCCC3=CC(=O)C=C[C@@]31OC(=O)CC2	.	.	-17	.	.	.
c1ccc(-c2nc3ccccc3[nH]2)nc1	?	-9%	5	3%	-32%	-9%
CCn1c(SCC(=O)N2CCN(c3ccccc3)CC2)nnc1-c1cc2cc(Cl)ccc2o1	-10%	-7%	-80*	-15%	-22%	1%
CC(=O)Nc1ccc(NC(=S)NC(=O)/C=C/c2ccc(Cl)cc2)cc1	-10%	i	-13	-2%	?	0%
COc1ccccc1N=c1scc(-c2ccc(S(=O)(=O)N3CCCC3)cc2)n1C	?	-19%[7.34 µM]	-97*	?	.	2.8µM*
CC(O)(c1ccccc1)[N+]1(CC(=O)c2ccccc2)C=CC=C1 (configuration not stated)	.	-14%	.	-15%	.	.
COc1ccc(NC(=O)N2c3ccc(OC)cc3[C@@H](NC(C)=O)[C@H](C)[C@H]2c2ccccc2)cc1	.	.	18	.	.	.
COc1cccc(CNC(=O)C2CCCN(S(=O)(=O)c3cn(C)cn3)C2)c1 (configuration not stated)	17%[46.1 µM]	-6%	-26	-5%	.	2%
O=C(CCC(=O)OCC(=O)c1ccc(Cl)cc1)NC1CCCCC1	1%	.	-105*	.	-1%	10%
COc1ccc(OC)c(N(CC(=O)NCC2CCCO2)S(=O)(=O)c2ccccc2)c1 (configuration not stated)	-1%	-13%	-63*	-4%	-10%[46.1 µM]	21%
O=C(CCNS(=O)(=O)c1ccc2c(c1)CCCC(=O)N2)NCc1ccc(Cl)cc1	5%[46.1 µM]	-8%	-7	4%	.	-22%
COc1ccc(NC(=O)CCS(=O)(=O)c2nc(-c3cccs3)cc(C(F)(F)F)n2)cc1	?	-10%[7.34 µM]	-101*	-16%[7.34 µM]	?	?
COc1cccc(C(=O)Nc2cccc(C(=O)OCc3cc(=O)n4c(C)csc4n3)c2)c1	?	-12%	?	-7%	.	-13%
O=C(NCCN1CCC(n2c(=O)[nH]c3cc(Cl)ccc32)CC1)c1ccc(F)cc1	.	.	-33	.	.	.
COCCN(C)C(=O)c1cnn(-c2ncc3c(n2)-c2ccccc2CC3)c1C	.	-3%	.	-17%	.	23%
O=C(CCCc1nc(-c2ccccc2Cl)no1)NC1CCCC1	.	.	-74*	.	.	?
